Experimental findings from PubChem BioAssay AID2060323 (National Center for Advancing Translational Sciences (NCATS), 2025) are described below.

Results filed as inconclusive are left out. Where a call stands in place of a potency, no number is given. Activity calls are given as the source filed them. Calls come from the whole dose curve; as a rule, active = well fitted activation curve with a large enough effect; inconclusive = small, poorly fitted or top-dose-only effect; inactive = no such curve, though single readings can be large or run the other way.

Chain of Cellular tumor antigen p53 (Homo sapiens) (P04637 whole entry, looked up): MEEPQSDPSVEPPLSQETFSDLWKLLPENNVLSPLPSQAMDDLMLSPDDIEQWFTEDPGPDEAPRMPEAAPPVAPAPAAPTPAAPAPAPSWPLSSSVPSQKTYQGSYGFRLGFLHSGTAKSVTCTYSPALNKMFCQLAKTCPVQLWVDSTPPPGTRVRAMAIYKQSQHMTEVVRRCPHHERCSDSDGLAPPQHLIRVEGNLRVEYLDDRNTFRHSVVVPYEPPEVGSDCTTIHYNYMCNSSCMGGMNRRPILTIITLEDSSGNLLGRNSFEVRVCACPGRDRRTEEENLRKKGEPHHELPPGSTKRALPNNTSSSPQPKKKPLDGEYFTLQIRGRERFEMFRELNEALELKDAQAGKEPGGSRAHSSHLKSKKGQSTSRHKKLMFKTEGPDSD

The test has as its target Cellular tumor antigen p53 (Homo sapiens) (UniProt P04637). Kind of test: Confirmatory qHTS for small molecule compounds that upregulate eGFP-tagged delta133p53alpha (in C-terminal) cells. The conditions noted are these: delta133p53alpha-eGFP (C-terminal) reporter cells, GFP fluorescence upregulation; series mostly up to 57.5 µM. An excerpt:
Assay Development and Screening Technology
National Center for Advancing Translational Sciences (NCATS),
National Institute of Health (NIH), Rockville, Maryland
Cellular senescence (CS) is one of the hallmarks of aging and age-related diseases. Senescent cells are characterized by an irreversible growth arrest, an increase in senescence-associated beta-galactosidase (SA-beta-gal) activity and p16INK4a expression, an activation of the DNA damage response pathways, and the emergence of a senescence-associated secretory phenotype (SASP).
Delta133p53alpha, a human/primate-specific p53 protein isoform, delays or inhibits the induction of CS and SASP in various types of human cells, including progeria-derived fibroblasts, primary normal astrocytes, and CD8+ T lymphocytes. Induction of delta133p53alpha with small molecule compounds may provide therapeutic opportunities for inhibition of senescence/SASP-associated pathologies in progeria syndromes, astrocyte-mediated neuroprotection in neurodegenerative diseases, and possibly prevention and treatment of a wider range of senescence- and aging-associated diseases.
Here we report the development and validation of a cell-based quantitative high throughput screening (qHTS) assay in 1,536-well format. This qHTS assay uses the NCI-H358 cell line with doxycycline-inducible expression of enhanced green fluorescent protein (eGFP)-tagged delta133p53alpha, which allows efficient and highly quantitative measurement of the protein levels.
PROTOCOL TABLE (as described by Inglese J, Shamu CE and Guy RK. 2007)
SEQUENCE No. (e.g., 1, 2, 3, etc.); […] (e.g., Cells, Incubation, Reagent, etc.); VALUE; DESCRIPTION.
1; Cells; 4uL; 800 doxycycline treated cells / well in doxycycline-free media, 1536-well black, clear-bottom low base Aurora microplates.
2; Compounds; 23 nL; Kalypsis pin tool (Wako) equipped with 1536-well pin heads, 5-azacytidine positive control.
3; Incubation; 24 hr; 37C, 5% CO2; 95% relative humidity.
4; Aspiration; 1x; BioTek EL406 washer dispenser (Agilent).
5; Fixing; 3.5% paraformaldehyde, BioTek EL406 washer dispenser (Agilent).
6; Washing; 1x PBS; BioTek EL406 washer dispenser (Agilent).
7; Nuclei staining; 1:1000 dilution of Hoechst 33342 (Thermofisher), BioTek EL406 washer dispenser (Agilent).
8; Incubation; 20 min; in the dark at room temperature.
9; Washing; 2x, 1x PBS (ThermoFisher), BioTek EL406 washer dispenser (Agilent).
10; Reagent; 10 uL; 1x PBS per well, sealed with clear adhesive tape.
11; Detection; Fluorescence, Acumen eX3 laser scanning cytometer (STP Labtech), GFP filters […].
NOTES (numbers refer to sequence numbers above).
1. NCI-H358 cells expressing eGFP-tagged delta133p53alpha were grown in T75 culture flasks and treated with doxycycline for 24h, at 10 ng/ml for eGFP-D133p53a cells (N-terminal cell) and 100 ng/ml for D133p53a-eGFP cells (C-terminal cells). Cells were trypsinized, counted using a Counted 3 Automated Cell Counter (Thermo Fisher), and diluted to a concentration of 200,000 cells/ml. A Multidrop Combi Reagent Dispenser (ThermoFisher) was used to dispense 800 cells/well in […] of doxycycline-free media, into 1536-well black/clear bottom low base plates (AuroraMicroplates).
2. After plating cells, 23 nl of compound library, DMSO vehicle control or positive control (5-azacytidine) were transferred by Pin Tool (Wako). The plate map layout was the same for each plate: (column 1) non-doxycycline treated cells + DMSO vehicle control; (column 2) doxycycline treated cells + DMSO vehicle control baseline; (column 3) doxycycline treated cells + positive control 57.5 uM final concentration 5-azacytidine; (column 4) doxycycline treated cells + serial dilution of 5-azacytidine, 16-point 1:2 titration spanning 1.8 nM to […] final concentration; (columns 5-48) doxycycline treated cells + titration of library compounds.
3. Cells were incubated at 37 °C, 5 % CO2, 95% RH with breathable metal lid for 24h.
4-10. […]
Consider `CC(C)(C)[C@]1(O)CCN2C[C@H]3c4ccccc4CCc4cccc(c43)[C@@H]2C1`, for which the Potency result was “inactive”. The value for `CC1CN(S(=O)(=O)c2cccc3cnccc23)CCN1` (stereo unspecified) was “inactive”; that for `N=c1ccn2c(n1)O[C@H]1[C@H](O)[C@@H](CO)O[C@H]12` was “inactive”.

As for `O=C1NC(=O)c2c1c(-c1ccccc1)cc1[nH]c3ccc(O)cc3c21`, the Potency result was “inactive”. The figure for `CC[C@@]1(O)C(=O)OCc2c1cc1n(c2=O)Cc2cc3c(CN(C)C)c(O)ccc3nc2-1` is 4.85 µM (active); for `O=Nc1c(-c2c(O)[nH]c3cc(Br)ccc23)[nH]c2ccccc12` it is “inactive”; for `NC[C@@H]1O[C@H](C23CC4CC(CC(C4)C2)C3)Cc2c1ccc(O)c2O` it is 19.3 µM (active). For `CC(C)(CO)Cc1cc(C(C)(C)C)c(O)c(C(C)(C)C)c1`, the Potency result is “inactive”. The value for `CSc1ccccc1N1CCN(CCCCCC(=O)NC2CCCc3ccccc32)CC1` (stereo unspecified) was “inactive”; that for `O=C(N[C@@H](Cc1ccccc1)C(=O)CCl)OCc1ccccc1` was 3.85 µM (active); that for `Cn1cc(C2=C(c3ccc(Cl)cc3Cl)C(=O)NC2=O)c2ccccc21` was 0.968 µM (active).

In the case of `Nc1nc(Cl)nc2c1ncn2[C@@H]1O[C@H](COP(=O)(O)OP(=O)(O)OP(=O)(O)O)[C@@H](O)[C@H]1O`, the Potency result was “inactive”. The entry for `CCN1CCCC1CNC(=O)c1cc(S(=O)(=O)CC)c(N)cc1OC` (stereo unspecified) is “inactive”; for `COC(=O)Nc1nc2ccc(C(=O)c3cccs3)cc2[nH]1` it is “inactive”; for `C#C[C@]1(O)CC[C@H]2[C@@H]3CCC4=Cc5oncc5CC4(C)[C@H]3CCC21C` (stereo partly specified) it is “inactive”. The value for `CC12C(=O)OC(=O)C1(C)C1CCC2O1` (stereo unspecified) was 4.85 µM (active); that for `Cn1c(=O)c2[nH]c(-c3ccccc3)nc2n(C)c1=O` was “inactive”.

Turning to `Cc1cc(C)c(/C=C2\C(=O)Nc3ccccc32)[nH]1`, the Potency was 7.69 µM (active). The entry for `CCCCCCCCCCCCCCCCCCOC[C@H](COP(=O)([O-])OCC[N+](C)(C)C)OC` is “inactive”; for `Cn1cnc2c(NCc3ccccc3)nc(NCCO)nc21` it is “inactive”. For the compound `CC(=O)SC1CC2=CC(=O)CC[C@]2(C)C2CC[C@@]3(C)C(CC[C@@]34CCC(=O)O4)C12` (stereo partly specified), the Potency entry is “inactive”.
